PubChem BioAssay AID1578 (Sanford-Burnham Center for Chemical Genomics, 2009)
In all, about 290,000 compounds went through this assay and about 3,000 (1%) were called active. The sample holds actives, similar compounds and a random draw of the others, so the mix is not that of the screen. Values without a mark were called inactive. Rule as the data show it: active = inhibition mostly above about 36% (no sharp cut-off); inactive = mostly below about 34%.

Assay: inhibition of NOD1-driven NF-kB reporter – cell-based, luminescence, uHTS, primary screen (AID 1578);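 also: HEK-293T reporter cells stimulated with the NOD1 agonist gamma-tri-DAP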
Conditions: NOD1-driven NF-kB luciferase reporter cells, at 4 µM, stronger effect = higher value

Q: Which inhibition does the source give for CCOC(=O)C1CCCN(C(=O)CCn2nnnc2CN2CCOCC2)C1 (centres undefined) here?
A: -14.8%

Q: With CN(C)/C=C1\N=C(c2cccnc2Oc2ccc(Cl)cc2)OC1=O as the compound, how does the inhibition read?
A: -11.9%

Q: Which inhibition does the source give for C=CCN(CC=C)C(=O)c1cccc(OC2CCN(S(=O)(=O)N(C)C)CC2)c1 here?
A: 8.4%

Q: Which inhibition does the source give for Oc1c(Br)cc(Br)cc1C=Nc1cccnc1 here?
A: 67.4% (active)

Q: For COc1cccc(CNC(=O)CSCc2cnn(-c3ccccc3)c2-n2cccc2)c1, which inhibition is on record?
A: 19.5%

Q: With COc1cc(NC(=O)CN2C(=O)CN(C)C2=O)c(C)cc1[N+](=O)[O-] as the compound, how does the inhibition read?
A: -27.7%

Q: With Cc1cccc(/N=C/c2c(C)[nH]n(-c3ccccc3)c2=O)n1 as the compound, how does the inhibition read?
A: -8.3%

Q: Which inhibition does the source give for COCc1[nH]nc2c1C(c1cccc(OC)c1)C(C#N)=C(N)O2 (centres undefined) here?
A: 4.9%

Q: Which inhibition does the source give for O=S(=O)(Nc1cccc(-c2cn3cccnc3n2)c1)c1ccc(F)cc1 here?
A: -1.4%

Q: Which inhibition does the source give for CN(CCCNC(=O)Cn1c(=O)c2cccn2c2ccccc21)Cc1ccccc1 here?
A: -17.1%

Q: For CCOc1ccccc1NC(=O)c1cc(C(=O)c2cc(Br)ccc2O)coc1=N, which inhibition is on record?
A: 56.4% (active)

Q: Which inhibition does the source give for O=C(/C=C/NCc1cccnc1)C(F)(F)C(F)(F)F here?
A: -53%

Q: With COc1cc(Br)c(/C=C/c2ccc3cccc(O)c3n2)cc1OC as the compound, how does the inhibition read?
A: 11.8%

Q: For CC1CCC(NC(=O)COc2ccccc2C(N)=O)CC1 (centres undefined), which inhibition is on record?
A: -22%

Q: For O=C(NNC(=O)c1ccccc1C(F)(F)F)c1csc(N2CCOCC2)n1, which inhibition is on record?
A: -87.8%

Q: Which inhibition does the source give for CCOC(=O)N1CCc2c(sc(NC(=O)C3=COCCO3)c2C(N)=O)C1 here?
A: -29.7%

Q: For CCCNC(=O)c1ccc(N2CCC3(CC2)CC(c2ccccc2)=NO3)c(NC(=O)c2cccc(OC)c2)c1, which inhibition is on record?
A: 77.4% (active)

Q: With O=C1CC(c2ccc(F)cc2)c2cc3c(cc2N1)CCC3 (centres undefined) as the compound, how does the inhibition read?
A: 28.6%

Q: For Cc1cccc(NC(=O)c2cccc(NC(=O)c3ccccc3)c2)n1, which inhibition is on record?
A: -35.6%

Q: Which inhibition does the source give for Cc1cc(Cl)c(S(=O)(=O)N2CCCC2)cc1OCC(=O)NC1CCCCC1 here?
A: 28.5%

Q: Which inhibition does the source give for O=C(NCCc1ccc(Cl)cc1)c1ccc2nccnc2c1 here?
A: -33.2%

Q: Which inhibition does the source give for COc1cc(SC)ccc1C(=O)Nc1nc(C)cc(C)n1 here?
A: -19.1%

Q: With COc1cc(O)c2c(c1)OC(C)(C)CC2=O as the compound, how does the inhibition read?
A: 5.2%

Q: For O=C(N/N=C/c1ccncc1)c1cc2ccccc2cc1O, which inhibition is on record?
A: 11.3%

Q: For CN(C)c1nc2n(c(=O)n1)CCS2, which inhibition is on record?
A: -11.7%

Q: For Cc1ccc(CSc2nnc3ccc(-c4ccncc4)nn23)cc1, which inhibition is on record?
A: -23.9%

Q: With COc1ccc2cc(C(=O)/C=C/c3cc(OC)c(OC)c(OC)c3)ccc2c1 as the compound, how does the inhibition read?
A: 52.7%

Q: For CC(=O)c1ccccc1NC(=O)COC(=O)/C(=C/c1ccccc1)n1nnnc1C, which inhibition is on record?
A: -8%

Q: Which inhibition does the source give for c1ccc(-c2ccc(-c3ccccn3)nn2)nc1 here?
A: 27.1%

Q: Which inhibition does the source give for Cc1ccc(OCCCn2cc(C#N)c3ccccc32)cc1 here?
A: 26.6%

Q: With Cc1cc(C)cc(NC(=O)c2ccc(CSc3nnnn3C)cc2)c1 as the compound, how does the inhibition read?
A: -44.7%

Q: For O=C(CCl)N(C/C=C/c1ccccc1)c1ccc2c(c1)OCCO2, which inhibition is on record?
A: 54.1% (active)

Q: For O=C(OCC(=O)C12CC3CC(CC(C3)C1)C2)c1cnccn1, which inhibition is on record?
A: -23.7%

Q: With COc1ccc(/C(C)=N/NC(=O)c2sccc2-n2cccc2)cc1 as the compound, how does the inhibition read?
A: -58.2%

Q: Which inhibition does the source give for COc1ccc(C(CCN(Cc2ccc(OC)c(OC)c2)C(C)=O)c2ccccc2)cc1 (centres undefined) here?
A: 14.5%

Q: Which inhibition does the source give for Nc1ccc(-c2cc3ccccc3oc2=O)cc1 here?
A: 63.5% (active)

Q: With CC(=O)NNC(=O)c1ccncc1 as the compound, how does the inhibition read?
A: -26.4%

Q: Which inhibition does the source give for COc1ccc(NC(=O)Nc2cnccn2)c(OC)c1 here?
A: -27.1%

Q: For CC1=C(C(=O)N2CCOCC2)C(c2ccc(-c3ccccc3)cc2)NC(=S)N1 (centres undefined), which inhibition is on record?
A: -25.1%

Q: For COc1cc(C(=O)OCC(=O)Nc2ccc(F)cc2F)cc(OC)c1OC, which inhibition is on record?
A: 3.5%

Q: With CC(C)CCOc1ccc(Cl)cc1CN1CCOCC1 as the compound, how does the inhibition read?
A: -26.5%

Q: For O=C(c1ccc(S(=O)(=O)Cc2ccccc2F)c([N+](=O)[O-])c1)N1CCCCCC1, which inhibition is on record?
A: 1%

Q: For COc1ccc(Cn2cccc(NC(=O)Nc3ccc(F)cc3)c2=O)cc1, which inhibition is on record?
A: 37.8%

Q: With COc1cc2ncnc(Nc3cccc(Cl)c3)c2cc1OC as the compound, how does the inhibition read?
A: 45.3% (active)

Q: For CN(C)CCNc1ncnc2ccccc12, which inhibition is on record?
A: -20.6%

Q: With COc1ccc(-n2c(Cn3nnc4ccccc43)n[nH]c2=S)cc1 as the compound, how does the inhibition read?
A: 12%

Q: Which inhibition does the source give for COc1ccc(/C=N/Nc2ncccc2[N+](=O)[O-])c(OC)c1 here?
A: -42.4%

Q: Which inhibition does the source give for CCOc1cccc(NC(=O)C2CC(=O)N(C)C(=Nc3cccc(F)c3)S2)c1 (centres undefined) here?
A: 73.6% (active)

Q: For COc1ccc(CCNC(=O)c2ccc(-c3ccc([N+](=O)[O-])cc3Cl)o2)cc1, which inhibition is on record?
A: 4.2%

Q: With CCOC(=O)c1c(NC(=O)C(=O)N/N=C/c2ccccc2OC)sc2c1CCCCC2 as the compound, how does the inhibition read?
A: 7.6%

Q: Which inhibition does the source give for CC(C)(C)NC(=S)N/N=C/c1cccnc1 here?
A: -10.2%

Q: For CCc1ccc2oc(C(=O)NCCc3ccc(S(N)(=O)=O)cc3)cc(=O)c2c1, which inhibition is on record?
A: -0.9%

Q: Which inhibition does the source give for COc1ccc(C(=O)Oc2cccc(Nc3ncnc4ccccc34)c2)cc1OC here?
A: 29.6%

Q: With CCN(C(=O)/C=C/c1ccc(OC)cc1)C1CCCCC1 as the compound, how does the inhibition read?
A: -18.8%

Q: Which inhibition does the source give for CC(=O)Nc1ccc(OCc2cccc3ccccc23)cc1 here?
A: 29.7%

Q: Which inhibition does the source give for O=c1cc(NS(=O)(=O)c2ccccc2)nc(SCc2ccccc2Cl)[nH]1 here?
A: -0.5%

Q: For CCOC(=O)c1nnc2cc(-c3ccccc3)nn2c1C, which inhibition is on record?
A: -32.6%

Q: For COc1ccc(C2C(C(N)=O)=C(C)Nc3ncnn32)cc1 (centres undefined), which inhibition is on record?
A: -4.5%

Q: Which inhibition does the source give for COc1ccc(N(C(=O)CCl)C(C(=O)NCCc2ccccc2)c2cccs2)cc1Cl (centres undefined) here?
A: 63.5%

Q: Which inhibition does the source give for CC(C)(CO)N=Cc1c(O)[nH]c2ccccc12 here?
A: -14.8%

Q: For Cc1ccc(C(=O)CSc2cc(C)nc(SCC(=O)c3ccccc3)n2)cc1, which inhibition is on record?
A: 61.4%

Q: Which inhibition does the source give for Cc1ccccc1NC(=O)CC1SCCNC1=O (centres undefined) here?
A: 11.3%

Q: Which inhibition does the source give for CCOC(=O)c1sc(N(Cc2ccccc2)C(=O)COC(=O)c2ccc(O)cc2)nc1C here?
A: 62.2%

Q: Which inhibition does the source give for O=C(N/N=C\c1ccc(Cl)s1)C1COc2ccccc2O1 (centres undefined) here?
A: -4.2%

Q: With CN(C)S(=O)(=O)c1cccc(CSc2cccc[n+]2[O-])c1 as the compound, how does the inhibition read?
A: -15.4%

Q: For COc1ccc(-c2onc3ccc(Cl)cc23)cc1, which inhibition is on record?
A: -9.1%

Q: Which inhibition does the source give for CSCC(=O)N1CCC(Oc2cccc(C(=O)NCc3ccccn3)c2)CC1 here?
A: -24%

Q: With O=S(=O)(c1cccs1)N1CCN(Cc2nc3ccccc3s2)CC1 as the compound, how does the inhibition read?
A: -23.6%

Q: With CCOc1cc2[nH]c(=O)n(CCC(=O)NCCc3ccccc3)c(=O)c2cc1OCC as the compound, how does the inhibition read?
A: -0.5%

Q: Which inhibition does the source give for CC1CCN(S(=O)(=O)c2ccc3c(c2)NC(=O)CS3)CC1 here?
A: -43.2%

Q: With CCOc1ccc(NC(=S)NC(C)c2cccs2)cc1 (centres undefined) as the compound, how does the inhibition read?
A: -21.7%

Q: For Cc1ccc(C(=O)/C=C/c2ccc(Br)cc2)o1, which inhibition is on record?
A: 21%

Q: For O=C(CSc1nnc(CNC(=O)c2cccs2)o1)Nc1ccc(Br)cc1, which inhibition is on record?
A: -31.8%

Q: For CC(C)Cc1nc(N2CCN(C(=O)c3ccco3)CC2)c(C#N)c2c1CCCC2, which inhibition is on record?
A: 2.6%

Q: With O=C(Nc1ncc([N+](=O)[O-])s1)c1ccc2c(c1)OCO2 as the compound, how does the inhibition read?
A: 69% (active)

Q: For O=C1c2ccccc2C(=O)C1c1ccccn1, which inhibition is on record?
A: -8.4%

Q: Which inhibition does the source give for COc1cc(/C=C/C(=O)O)cc(S(=O)(=O)N2CCc3ccccc3C2)c1OC here?
A: -13.2%

Q: For Cc1ccc(C)c(OCC(O)CNC2CCCC2)c1 (centres undefined), which inhibition is on record?
A: -40.4%

Q: Which inhibition does the source give for CC(C)CCN1CCN(Cc2cccn2-c2nccs2)CC1CCO (centres undefined) here?
A: -20.1%

Q: Which inhibition does the source give for COc1ccccc1C(=O)NC(=S)/C=C1/N(C)c2ccccc2C1(C)C here?
A: 90.4% (active)

Q: With C=CCn1c(=O)c2c(nc3n2CCS3)n(C)c1=O as the compound, how does the inhibition read?
A: 5.1%

Q: With O=Cc1c(NCCN2CCOCC2)c2ccccc2[nH]c1=O as the compound, how does the inhibition read?
A: 59.2% (active)

Q: Which inhibition does the source give for O=C(Cc1ccc(F)cc1)Nc1nccs1 here?
A: -24.2%

Q: Which inhibition does the source give for CCOC(=O)CS(=O)(=O)c1nc(-c2ccccc2)cc(C(F)(F)F)n1 here?
A: 69.2% (active)

Q: For COC(=O)CSc1ncnc2c1cnn2Cc1ccccc1, which inhibition is on record?
A: 13.7%

Q: With Cc1cc(C)cc(C(=O)N2CCN=C2SCc2ccc([N+](=O)[O-])cc2)c1 as the compound, how does the inhibition read?
A: 41%

Q: With O=C(CCCSc1ccc(Cl)cc1)Nc1ccccc1O as the compound, how does the inhibition read?
A: 59.4% (active)

Q: For NC(=O)CN1C(=O)C(O)(CC(=O)/C=C\C=C\c2ccccc2)c2ccccc21 (centres undefined), which inhibition is on record?
A: 17.8%

Q: For O=C(C1CCN(c2ccc(N3CCOCC3)nn2)CC1)N1CCN(c2ccc(F)cc2)CC1, which inhibition is on record?
A: -18.2%

Q: For CCOC(=O)N1CCN(C(=O)c2ccc3c(c2)N(Cc2ccc(C)cc2)CCS3)CC1, which inhibition is on record?
A: 45.5%

Q: With CC(C)n1c(=O)n(CC(=O)NCC2CCCO2)c(=O)c2c3c(sc21)COC(C)(C)C3 (centres undefined) as the compound, how does the inhibition read?
A: -14%

Q: With O=C(NCc1cccnc1)/C(=C/c1ccc(-c2cccc(C(F)(F)F)c2)o1)NC(=O)c1ccccc1 as the compound, how does the inhibition read?
A: 11.9%

Q: With COc1ccc(-c2csc(N3CCC(c4ccccc4)C3)n2)cc1 (centres undefined) as the compound, how does the inhibition read?
A: 26.8%

Q: For CC(SCC(=O)O)c1nc2ccccc2[nH]1 (centres undefined), which inhibition is on record?
A: 10.8%

Q: Which inhibition does the source give for NC(=O)c1cccc(NC(=O)Nc2ccc(Cl)cc2)c1 here?
A: 9.4%

Q: For COCCN(Cc1cc2cc(C)ccc2n2nnnc12)C(=S)Nc1ccccc1C, which inhibition is on record?
A: 52.2% (active)

Q: Which inhibition does the source give for O=C(Nc1ccc(N2CCCCCC2)cc1)c1ccccc1Cl here?
A: -33.9%

Q: For COc1ccc(N=CC2=C(O)c3ccccc3C2=O)c(OC)c1, which inhibition is on record?
A: 72% (active)

Q: With C/C(=N\NC(N)=O)c1ccccc1 as the compound, how does the inhibition read?
A: -34.5%
